# Reference: PubChem BioAssay AID1159580 (chemical genetic matrix, 2015)
# “And” between values parts separate entries of the source, which are not always exact repeats. Equal entries are not always repeated. The campaign covered roughly 5,500 compounds. About 2,000 (36%) were called active. About 18% were inconclusive and are not listed. The list shows a part of the results. Unmarked numbers belong to inactive results. Rule as the data show it: active = normalized growth mostly below about 0.91 (no sharp cut-off); inconclusive = no clear call, values can overlap the other calls; inactive = mostly above about 0.92.
# Test: chemical genetic growth profiling, strain panel (AID 1159580);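 also: tested at 20 µM; growth read once vehicle control cultures reached saturation at 30 °C; 1 = growth at the plate median or of vehicle wells; lower values mean less growth of the strain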
# Details: S. cerevisiae deletion strains, growth OD
smiles,measurement,setting,value
c1ccc2[nH]c(-c3cscn3)nc2c1,normalized growth,"locus YAL021C, strain ccr4, hits give low values",0.964
same,normalized growth,"locus YAL026C, strain drs2, hits give low values",0.956
same,normalized growth,"locus YAL030W, strain snc1, hits give low values",1.01
same,normalized growth,"locus YBL061C, strain skt5, hits give low values",1.01
same,normalized growth,"locus YBR009C, strain hhf1, hits give low values",0.965
same,normalized growth,"locus YBR021W, strain FUR4, hits give low values",0.946
same,normalized growth,"locus YBR023C, strain chs3, hits give low values",0.993
same,normalized growth,"locus YBR171W, strain sec66, hits give low values",1
same,normalized growth,"locus YBR229C, strain ROT2, hits give low values",0.991
same,normalized growth,"locus YBR231C, strain swc5, hits give low values",0.958
same,normalized growth,"locus YBR279W, strain paf1, hits give low values",1.01
same,normalized growth,"locus YCL011C, strain gbp2, hits give low values",0.982
same,normalized growth,"locus YCL016C, strain dcc1, hits give low values",0.95
same,normalized growth,"locus YCL029C, strain bik1, hits give low values",0.945
same,normalized growth,"locus YCL061C, strain MRC1, hits give low values",0.991
same,normalized growth,"locus YCL069W, strain vba3, hits give low values",0.996
same,normalized growth,"locus YCR088W, strain abp1, hits give low values",1.01
same,normalized growth,"locus YDL005C, strain med2, hits give low values",1.02
same,normalized growth,"locus YDL035C, strain GPR1, hits give low values",0.996
same,normalized growth,"locus YDL040C, strain nat1, hits give low values",1.01
same,normalized growth,"locus YDL074C, strain BRE1, hits give low values",0.94
same,normalized growth,"locus YDL101C, strain DUN1, hits give low values",1.01
same,normalized growth,"locus YDL134C, strain PPH21, hits give low values",0.998
same,normalized growth,"locus YDL185W, strain tfp1, hits give low values",1.01
same,normalized growth,"locus YDL192W, strain arf1, hits give low values",1.01
same,normalized growth,"locus YDR069C, strain doa4, hits give low values",0.988
same,normalized growth,"locus YDR101C, strain arx1, hits give low values",0.945
same,normalized growth,"locus YDR137W, strain rgp1, hits give low values",0.91
same,normalized growth,"locus YDR159W, strain sac3, hits give low values",0.965
same,normalized growth,"locus YDR162C, strain NBP2, hits give low values",1.01
same,normalized growth,"locus YDR195W, strain ref2",1.15 [resistant] (active)
same,normalized growth,"locus YDR297W, strain sur2, hits give low values",1.03
same,normalized growth,"locus YDR318W, strain mcm21, hits give low values",0.998
same,normalized growth,"locus YDR334W, strain swr1, hits give low values",0.998
same,normalized growth,"locus YDR335W, strain msn5, hits give low values",1.02
same,normalized growth,"locus YDR388W, hits give low values",1.01
same,normalized growth,"locus YDR392W, strain spt3, hits give low values",0.867
same,normalized growth,"locus YDR502C, strain sam2, hits give low values",0.971
same,normalized growth,"locus YEL003W, strain gim4, hits give low values",0.132 (active)
same,normalized growth,"locus YEL037C, strain rad23, hits give low values",0.991
same,normalized growth,"locus YEL061C, strain CIN8 (second series), hits give low values",1
same,normalized growth,"locus YEL061C, strain CIN8, hits give low values",0.987
same,normalized growth,"locus YER015W, strain faa2, hits give low values",0.997
same,normalized growth,"locus YER016W, strain bim1, hits give low values",0.995
same,normalized growth,"locus YER110C, hits give low values",1.02
same,normalized growth,"locus YER111C, strain swi4, hits give low values",1.01
same,normalized growth,"locus YER155C, strain BEM2 (second series), hits give low values",0.833 (active)
same,normalized growth,"locus YER155C, strain BEM2, hits give low values",0.991
same,normalized growth,"locus YER167W, strain BCK2, hits give low values",0.997
same,normalized growth,"locus YFR010W, strain ubp6, hits give low values",0.986
same,normalized growth,"locus YGL078C, strain dbp3, hits give low values",1.01
same,normalized growth,"locus YGL086W, strain mad1, hits give low values",0.959
same,normalized growth,"locus YGL167C, strain pmr1, hits give low values",1.02
same,normalized growth,"locus YGL173C, strain kem1, hits give low values",1.01
same,normalized growth,"locus YGL227W, strain vid30, hits give low values",1.02
same,normalized growth,"locus YGL240W, strain doc1, hits give low values",0.957
same,normalized growth,"locus YGL248W, strain PDE1, hits give low values",0.992
same,normalized growth,"locus YGL253W, strain hxk2, hits give low values",0.998
same,normalized growth,"locus YGR135W, strain pre9, hits give low values",1.04
same,normalized growth,"locus YGR252W, strain gcn5, hits give low values",0.962
same,normalized growth,"locus YHR013C, strain ard1, hits give low values",0.922
same,normalized growth,"locus YHR027C, strain rpn1, hits give low values",1.01
same,normalized growth,"locus YHR030C, strain SLT2, hits give low values",0.992 and 0.96
same,normalized growth,"locus YHR079C, strain IRE1 (second series), hits give low values",1
same,normalized growth,"locus YHR079C, strain IRE1, hits give low values",0.963
same,normalized growth,"locus YHR094C, strain hxt1, hits give low values",1.01
same,normalized growth,"locus YHR129C, strain ARP1, hits give low values",0.993
same,normalized growth,"locus YHR142W, strain chs7, hits give low values",1
same,normalized growth,"locus YHR200W, strain rpn10, hits give low values",1
same,normalized growth,"locus YIL066C, strain RNR3, hits give low values",0.954
same,normalized growth,"locus YIL073C, strain SPO22, hits give low values",1.06
same,normalized growth,"locus YIL125W, strain kgd1, hits give low values",1
same,normalized growth,"locus YIR030C, strain dcg1, hits give low values",0.994
same,normalized growth,"locus YJL092W, strain hpr5, hits give low values",0.997
same,normalized growth,"locus YJL095W, strain BCK1 (second series), hits give low values",1.02
same,normalized growth,"locus YJL095W, strain BCK1, hits give low values",0.997 and 0.958
same,normalized growth,"locus YJL115W, strain asf1, hits give low values",1
same,normalized growth,"locus YJL129C, strain trk1, hits give low values",1.02
same,normalized growth,"locus YJL134W, strain LCB3, hits give low values",1
same,normalized growth,"locus YJL154C, strain vps35, hits give low values",1.01
same,normalized growth,"locus YJL164C, strain tpk1, hits give low values",0.966
same,normalized growth,"locus YJL166W, strain qcr8, hits give low values",1
same,normalized growth,"locus YJL168C, strain set2, hits give low values",1.01
same,normalized growth,"locus YJL187C, strain SWE1 (second series), hits give low values",0.974
same,normalized growth,"locus YJR043C, strain POL32, hits give low values",0.964
same,normalized growth,"locus YJR066W, strain TOR1, hits give low values",0.917
same,normalized growth,"locus YJR075W, strain HOC1, hits give low values",0.979
same,normalized growth,"locus YKL009W, strain mrt4, hits give low values",1.02
